# Source: PubChem BioAssay (NCATS)
# Several values for one entry are separate records, joined by “and”; a condition that tells them apart may be missing. Equal entries are not always repeated. Results filed as inconclusive are left out. Where a call stands in place of a potency, no number is given. Activity calls are given as the source filed them. Unless noted, calls follow the shape of the dose curve; as a rule, active = well fitted curve in the direction sought with a large enough effect; inconclusive = small, poorly fitted or top-dose-only effect, or another doubt; inactive = no such curve, though single readings can be large; an effect the other way counts as inactive or inconclusive.
# Experiments:
# [1] = Cell Viability - SK-N-SH (AID 435; calls by dose curve; also: potency is read from the fitted curve at half-maximal effect); conditions: SK-N-SH neuroblastoma cell viability qHTS
# Method in brief: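 qHTS cytotoxicity: CellTiter-Glo ATP luminescence after 40 h compound exposure of human neuroblastoma SK-N-SH cells at 37 °C. AC50 derived by Hill-equation fitting, with DMSO as basal and 100 uM tamoxifen as full inhibition.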
# [2] = Cell Viability - N2a (AID 540); conditions: N2a mouse neuroblastoma cell viability; activity change, negative = cytotoxicity: at 92.2 µM (top of the series); also: nearly all actives have a fitted effect of over 45% in size; also: potency is read from the fitted curve at half-maximal effect
# Method in brief: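 Mouse neuroblastoma N2a cells, 1500/well, exposed to compounds 40 h at 37 °C in complete medium. Viability measured as cellular ATP by CellTiter-Glo luminescence; AC50 from Hill fits of concentration-response.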
# [3] = Cell Viability - SH-SY5Y (AID 544); conditions: SH-SY5Y neuroblastoma cell viability; viability change, negative = cytotoxic: at 92.2 µM (top of the series); also: nearly all actives have a fitted effect of over 55% in size; also: potency is read from the fitted curve at half-maximal effect
# Method in brief: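 SH-SY5Y human neuroblastoma cells (1500/well) incubated 5 h, then compound-treated 40 h at 37 °C in complete medium. Viability read as intracellular ATP by CellTiter-Glo luminescence after 20 min; AC50 from Hill-equation fits of qHTS concentration-response.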
# [4] = Cell Viability - Renal Proximal Tubule (AID 545); conditions: renal proximal tubule cells viability, primary cells of rat origin; activity change, negative = cytotoxicity: at 91.7 µM (top of the series); also: nearly all actives have a fitted effect of over 40% in size
# Method in brief: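 Viability taken as intracellular ATP (CellTiter-Glo luminescence) after 40 hr, 37 °C compound treatment of primary proximal tubule cells from rat kidney, 1000 cells/well; Hill-equation fits of qHTS concentration-response data gave AC50.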
# [5] = Cell Viability - LYMP2-001 (AID 921); conditions: LYMP2-001 lymphoblastoid cell viability; series mostly up to 92.2 µM; also: nearly all actives have a fitted effect of over 70% in size; also: potency is read from the fitted curve at half-maximal effect
# Method in brief: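 Cellular ATP loss read by luciferase luminescence after 24 h compound exposure at 37 C in complete medium. LYMP2-001 lymphoblastoid cells, 2500/well; qHTS concentration-response data fitted with Hill equation for AC50.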
# [6] = MultiTox-Fluor Cytotoxicity Assay - LYMP1-002 - Dead Cells (AID 960); conditions: LYMP1-002 lymphoblastoid cells, dead-cell protease fluorescence; series mostly up to 46.1 µM; also: nearly all actives have a fitted effect of over 60% in size; also: potency is read from the fitted curve at half-maximal effect
# Method in brief: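 Human lymphoblastoid LYMP1-002 cells, 2500/well, treated 16 h at 37 C; dead-cell protease cleavage of bis-AAF-R110 read by fluorescence (485/520); normalized to DMSO and 15 uM tetraoctylammonium bromide; AC50 from Hill fit.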
# [7] = Cell Viability - LYMP2-005 (AID 967); conditions: LYMP2-005 lymphoblastoid cell viability; series mostly up to 92.2 µM; also: potency is read from the fitted curve at half-maximal effect
# Method in brief: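 LYMP2-005 human lymphoblastoid cells (2500/well) were treated with compounds for 24 h at 37 C. Intracellular ATP was then measured by CellTiter-Glo luminescence after 30 min at room temperature. AC50 values came from Hill-equation fits of qHTS concentration-response data.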
# [8] = Cell Viability - LYMP2-009 (AID 968); conditions: LYMP2-009 lymphoblastoid cell viability; series mostly up to 92.2 µM; also: nearly all actives have a fitted effect of over 55% in size; also: potency is read from the fitted curve at half-maximal effect
# [9] = Cell Viability - LYMP2-015 (AID 971); conditions: LYMP2-015 lymphoblastoid cell viability; series mostly up to 92.2 µM; also: nearly all actives have a fitted effect of over 55% in size; also: potency is read from the fitted curve at half-maximal effect
# Method in brief: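 LYMP2-015 human lymphoblastoid cells (2500/well) in complete medium, compound-treated 24 h at 37 C; viability read as cellular ATP by CellTiter-Glo luminescence after 30 min at room temperature. AC50 from Hill-equation fits of qHTS concentration-response data.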
# [10] = Cell Viability - LYMP2-017 (AID 972); conditions: LYMP2-017 lymphoblastoid cell viability; series mostly up to 92.2 µM; also: nearly all actives have a fitted effect of over 55% in size; also: potency is read from the fitted curve at half-maximal effect
# Method in brief: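 LYMP2-017 human lymphoblastoid cells (2500/well) settled 5 hr at 37 C, then exposed to compound 24 hr at 37 C in complete medium. Viability taken as intracellular ATP by CellTiter-Glo luminescence after 30 min at RT; AC50 from Hill fits.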
# [11] = Cell Viability - LYMP2-019 (AID 973); conditions: LYMP2-019 lymphoblastoid cell line viability; series mostly up to 92.2 µM; also: nearly all actives have a fitted effect of over 55% in size; also: potency is read from the fitted curve at half-maximal effect
# Method in brief: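 Human lymphoblastoid LYMP2-019 cells (2500/well) preincubated 5 h at 37 C, then treated 24 h at 37 C in complete medium. Viability by CellTiter-Glo ATP luminescence after 30 min at room temperature; AC50 from Hill fits.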
# [12] = Cell Viability - LYMP2-010 (AID 981); conditions: LYMP2-010 lymphoblastoid cell viability, qHTS; series mostly up to 92.2 µM; also: nearly all actives have a fitted effect of over 55% in size; also: potency is read from the fitted curve at half-maximal effect
# Method in brief: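 Human lymphoblastoid LYMP2-010 cells (2500/well) treated 24 h at 37 C in complete medium; viability read as intracellular ATP by CellTiter-Glo luminescence. AC50 from Hill fits of concentration-response data; tetraoctylammonium bromide positive control.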
# [13] = molecular target: Thyroid hormone receptor beta (Homo sapiens) (UniProt P10828); test: qHTS assay for small molecule agonists of thyroid hormone receptor beta signaling (AID 588545; calls by dose curve); conditions: TR-UAS-bla GripTite HEK 293, beta-lactamase ratio, agonist mode, 18 h; series mostly up to 76.7 µM
# Thyroid hormone receptor beta (Homo sapiens), sequence (P10828 whole entry, looked up): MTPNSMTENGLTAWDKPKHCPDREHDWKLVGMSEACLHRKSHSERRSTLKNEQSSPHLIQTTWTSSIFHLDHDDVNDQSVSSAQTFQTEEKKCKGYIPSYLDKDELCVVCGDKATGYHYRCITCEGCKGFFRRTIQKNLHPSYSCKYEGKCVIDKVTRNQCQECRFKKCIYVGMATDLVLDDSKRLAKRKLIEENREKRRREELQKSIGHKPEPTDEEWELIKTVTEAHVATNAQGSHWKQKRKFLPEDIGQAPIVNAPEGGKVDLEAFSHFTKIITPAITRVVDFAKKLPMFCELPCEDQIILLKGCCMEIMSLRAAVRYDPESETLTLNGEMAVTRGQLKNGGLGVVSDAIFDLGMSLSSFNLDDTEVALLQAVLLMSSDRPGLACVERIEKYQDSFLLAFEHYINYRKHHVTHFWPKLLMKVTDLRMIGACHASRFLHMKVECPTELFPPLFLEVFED
# Method in brief: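 Beta-lactamase reporter activity under TR response element control is measured in HEK 293 cells after 18 hrs compound exposure. Signal is ratiometric CCF4 fluorescence, 460/530 nm.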
# [14] = qHTS assay for small molecule disruptors of the mitochondrial membrane potential - 1 hr assay (AID 651754; calls by dose curve; also: nearly all actives have a fitted effect of over 35% in size); conditions: series mostly up to 92.2 µM
# Method in brief: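 HepG2 cells, attached overnight, were exposed to compound for 1 hr at 37C, then stained 30 min with a potentiometric dye. Ratio of red aggregate (590nm) to green monomer (535nm) fluorescence reports membrane potential; collapse shifts signal toward green.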
# [15] = qHTS assay for small molecule disruptors of the mitochondrial membrane potential - 5 hr assay (AID 651755; calls by dose curve; also: nearly all actives have a fitted effect of over 40% in size); conditions: JC-1-type ratio dye; series mostly up to 92.2 µM
# Method in brief: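 HepG2, 2,000 cells/well, overnight attach; cpd or DMSO 5 hr, 37C/5% CO2; Mito-MPS 30 min 37C; fluor 490/535 + 540/590 nm.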
# [16] = molecular target: Nuclear receptor subfamily 1 group I member 2 (Rattus norvegicus) (UniProt Q9R1A7); test: qHTS assay for small molecule activators of the rat pregnane X receptor (rPXR) signaling pathway (AID 651751; call rule not given here); conditions: rPXR reporter cells, luciferase (One-Glo), 24 h
# Nuclear receptor subfamily 1 group I member 2 (Rattus norvegicus), sequence (Q9R1A7 whole entry, looked up): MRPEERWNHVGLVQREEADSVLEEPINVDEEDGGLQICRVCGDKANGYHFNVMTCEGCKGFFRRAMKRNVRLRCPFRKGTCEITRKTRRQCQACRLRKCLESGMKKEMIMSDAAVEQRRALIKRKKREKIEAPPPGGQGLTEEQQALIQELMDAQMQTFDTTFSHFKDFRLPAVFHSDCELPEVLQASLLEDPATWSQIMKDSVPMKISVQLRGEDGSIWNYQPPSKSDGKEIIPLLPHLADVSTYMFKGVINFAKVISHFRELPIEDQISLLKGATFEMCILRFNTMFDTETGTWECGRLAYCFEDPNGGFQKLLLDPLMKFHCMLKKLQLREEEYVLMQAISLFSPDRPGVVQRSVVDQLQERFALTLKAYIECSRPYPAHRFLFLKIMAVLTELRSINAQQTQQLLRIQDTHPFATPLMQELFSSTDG
# [17] = Cell Viability - Hek293 (AID 427;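 active = compounds whose dose-response curve shows a full or clear partial loss of cell viability, called from curve shape rather than a numeric limit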;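 also: potency is read from the fitted curve at half-maximal effect; cells exposed to compound for 40 hours at 37 °C before reading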); conditions: qHTS
# Method in brief: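 qHTS, human embryonic kidney (adenovirus-transformed) cells; 40 hr cpd, 37 °C; CellTiter-Glo ATP luminescence. Norm: DMSO = 0, 100 uM tamoxifen = 100% inhibition. Hill-fit AC50.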
# [18] = qHTS assay for small molecule agonists of retinoid X receptor alpha signaling (AID 588544; calls by dose curve); conditions: HEK293T RXRa-UAS-bla, beta-lactamase reporter, 18 h; 530 nm emission
# [19] = molecular target: Retinoic acid receptor RXR-alpha (Homo sapiens) (UniProt P19793); test: as above; conditions: HEK293T RXRa-UAS-bla, beta-lactamase reporter, 18 h; series mostly up to 76.7 µM
# Retinoic acid receptor RXR-alpha (Homo sapiens), sequence (P19793 whole entry, looked up): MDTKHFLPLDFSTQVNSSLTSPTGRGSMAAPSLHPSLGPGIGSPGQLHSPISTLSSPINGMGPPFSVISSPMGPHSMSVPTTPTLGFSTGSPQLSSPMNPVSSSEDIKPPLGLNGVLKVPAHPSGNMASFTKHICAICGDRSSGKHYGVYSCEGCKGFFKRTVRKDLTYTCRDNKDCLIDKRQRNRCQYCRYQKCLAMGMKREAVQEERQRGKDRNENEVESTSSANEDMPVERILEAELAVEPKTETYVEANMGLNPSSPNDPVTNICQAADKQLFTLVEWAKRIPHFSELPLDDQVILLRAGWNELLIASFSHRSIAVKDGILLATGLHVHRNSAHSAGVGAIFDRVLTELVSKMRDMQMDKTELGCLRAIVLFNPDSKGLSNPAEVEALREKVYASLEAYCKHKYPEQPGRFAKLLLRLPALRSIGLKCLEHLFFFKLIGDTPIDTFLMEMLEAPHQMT
# [20] = qHTS assay for small molecule agonists of the antioxidant response element (ARE) signaling pathway measured by Nrf2-dependant transcriptional activity (AID 720636; active = well fitted curve in the direction sought with a large enough effect in the repeat runs; an effect the other way counts as inactive or inconclusive;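 also: HepG2 cells with an ARE-driven luciferase reporter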); conditions: ARE-luc HepG2, Nrf2 luciferase reporter, 16 h; series mostly up to 92.4 µM
# Method in brief: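 In HepG2 cells engineered with an Nrf2-responsive luciferase gene, ARE induction was quantified as luminescence after 16 hr compound treatment at 37 C.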
smiles,measurement,setting,value
C=C1CC[C@H](O)C/C1=C/C=C1\CCC[C@]2(C)[C@@H]([C@H](C)CCCC(C)C)CC[C@@H]12,Potency,[1],47.1 µM (active)
same,Potency,[2],31.6 µM (active)
same,Potency,[3],31.6 µM (active)
same,"activity change, negative = cytotoxicity",[4],-97.9% (active)
same,Potency,[5],39.8 µM (active)
same,Potency,[6],31.6 µM (active)
same,Potency,[7],39.8 µM (active)
same,Potency,[8],50.1 µM (active)
same,Potency,[9],39.8 µM (active)
same,Potency,[10],50.1 µM (active)
same,Potency,[11],39.8 µM (active)
same,Potency,[12],39.8 µM (active)
same,Potency,[13],inactive
same,Potency,[14],inactive
same,Potency,[15],inactive
same,max response,[16],7.46% (inactive)
CC(=O)OC1CC(C)OC(C)O1 (centres undefined),Potency,[17],> 92 µM (inactive)
same,Potency,[1],> 92 µM (inactive)
same,"activity change, negative = cytotoxicity",[2],7.5% (inactive)
same,Potency,[3],inactive
same,Potency,[4],inactive
same,Potency,[5],inactive
same,Potency,[6],inactive
same,Potency,[7],inactive
same,Potency,[8],inactive
same,Potency,[9],inactive
same,Potency,[10],inactive
same,Potency,[11],inactive
same,Potency,[12],inactive
same,max response,[18],-9.84% and -8.03%
same,Potency,[19],inactive
same,Potency,[13],inactive
same,Potency,[14],inactive
same,Potency,[15],inactive
same,Potency,[20],inactive
same,max response,[16],-2.44% (inactive) and 3.14% (inactive)
c1ccc2c(c1)ccc1ccccc12,Potency,[17],> 92 µM (inactive)
same,Potency,[1],> 92 µM (inactive)
same,"activity change, negative = cytotoxicity",[2],-13.8% (inactive)
same,Potency,[4],inactive
same,Potency,[5],inactive
same,Potency,[6],inactive
same,Potency,[8],inactive
same,Potency,[9],inactive
same,Potency,[10],inactive
same,Potency,[11],inactive
same,Potency,[12],inactive
same,max response,[18],-6.28%
same,Potency,[19],inactive
same,Potency,[13],inactive
same,Potency,[14],inactive
same,Potency,[15],inactive
same,Potency,[20],inactive
same,max response,[16],-1.82% (inactive) and 1.55% (inactive)
